High-throughput results deposited in PubChem by National Center for Advancing Translational Sciences (NCATS).
A selection: hits, their analogues and other compounds. The true share with any hit is near 6.5%.
FMDV inh: foot and mouth disease virus antiviral activity; FMDV antiviral cell-based qHTS; Potency, µM (doses to about 57.9 µM), for inactives: at the highest dose activity change, negative = inhibition, most hits filed as inhibitors; 1.2% of 410,000 active; AID 1159524; calls by dose curve; tested in HEK293T cells; note: read-out not given here; potency is the fitted concentration of half-maximal effect; nearly all actives have a fitted effect of over 45% in size
HCMV antiviral: blocks human cytomegalovirus replication; activity change, negative = inhibition, % at 57.5 µM; AID 1259415; 4.5% of 410,000 active; HFF cells, HCMV-luciferase reporter, 72 h; hits give low values; in the data active = activity change below about -60%; inconclusive = no clear call, values can overlap the other calls; inactive = above about -39%
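Steps: HFFs plated, 16 h 37C; compounds added; HCMV-luciferase added to MOI 1 PFU/cell; 72 h 37C; OneGlo reagent, 5 min room temperature; luminescence read, normalized to controls.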
Lassa entry inh: blocks Lassa virus binding to or entry into cells; Lassa virus pseudotype entry inhibition, cell reporter; Potency, µM (doses to about 37.9 µM), inactives show at the top dose activity change, negative = inhibition, actives largely listed as inhibitors; 1.2% of 300,000 active; AID 540256; calls by dose curve; tested in HEK293 cells; note: potency is the fitted concentration of half-maximal effect; nearly all actives have a fitted effect of over 50% in size
MARV entry inh: blocks Marburg virus binding to or entry into cells; Potency, µM (titrated, usually from 37.8 µM), inactives show top-dose activity change, negative = inhibition, most hits filed as inhibitors; Marburg virus pseudotyped entry inhibition, cell reporter; 1.8% of 300,000 active; calls by dose curve; tested in HEK293 cells; note: potency is the fitted concentration of half-maximal effect
Vaccinia Venus: vaccinia inhibition (Venus reporter); Potency, µM (highest dose often 36.5 µM), for the others: at the highest dose activity change, negative = inhibition, actives largely listed as inhibitors; 0.46% of 330,000 active; Vaccinia virus Venus reporter expression, fluorescence; calls by dose curve; tested in A549 cells; note: potency is the fitted concentration of half-maximal effect; nearly all actives have a fitted effect of over 30% in size
VACV mCherry inh: inhibitors of vaccinia virus infection (mCherry reporter signal). Vaccinia virus mCherry reporter infection, fluorescence. Potency, µM (top dose mostly 36.5 µM), inactives show at the top dose activity change, negative = inhibition, most hits filed as inhibitors. 0.63% of 310,000 active. AID 720579; calls by dose curve; tested in A549 cells; note: potency is the fitted concentration of half-maximal effect; nearly all actives have a fitted effect of over 35% in size
* hit, by the source's call; i = inactive; ? = inconclusive; nt = not tested or not shown; [ ] = dose if it differs, or a comment. % is set by controls: 0 for no effect and ±100 for the full control effect.

SMILES	FMDV inh	HCMV antiviral	Lassa entry inh	MARV entry inh	Vaccinia Venus	VACV mCherry inh
CCOc1ccc(-n2nc(CO)c(C(=O)NCc3ccccn3)n2)cc1	7.8%	9.8	2.1%[46.1 µM]	7.1%[46.1 µM]	2.5%	1.3%
CCOc1ccc(N(CC(=O)Nc2ccc3c(c2)OCO3)S(=O)(=O)c2ccccc2)cc1	58.5%	-23.2	6.3%[46.1 µM]	nt	-17.6%	-24.8%
CN(C(=O)c1ccc(NC(=O)Cc2ccc(NC(=O)C3CCCN(C(=O)CCc4ccccc4)C3)cc2)cc1)C1CC1 (configuration not stated)	?	-86.4*	nt	nt	?	?
COc1ccc(S(=O)(=O)N2CCN(C(=O)CCNC(=O)c3ccccc3Cl)CC2)cc1	-13.7%	-97.7*	17.5%	?	-21.9%	-5.1%
CCc1cccc(NC(=O)CSc2n[nH]c(-c3ccccc3Cl)n2)c1	?	?	12.3%[46.1 µM]	nt	-12.0%	-6.5%
Cc1cccc(C)c1NC(=O)[C@H]1CCCCN1C	nt	nt	nt	9.6%	nt	nt
O=C(Cc1cccc2ccccc12)Nc1ccccc1C(=O)O	42.3%	?	?	14.6µM*	nt	nt
COc1ccc(NS(=O)(=O)c2cccc(NC(=O)C3=NN(c4ccccc4)C(=O)CC3)c2)cc1	?	-4.3	nt	nt	nt	nt
COc1ccccc1CNc1nc(NCCOc2ccccc2Cl)c2sccc2n1	22.4µM*	-61.3*	nt	nt	?	?
COc1cccc(CCNC(=O)Cn2c(-c3cccs3)cc3ccccc32)c1	-3.7%	-5.1	5.6%[46.1 µM]	-9.0%[46.1 µM]	-10.7%	-4.6%
O=C(c1ccncc1)N1CCC2(CCC(CNC(=O)C3(N4CCOCC4)CCCCC3)O2)CC1 (configuration not stated)	-3.8%	nt	nt	nt	10.4%	5.1%
COc1cc2c(C(=O)N(C)c3cccc(C(F)(F)F)c3)cn(CC(C)C)c(=O)c2cc1OC	-2.9%	-21.7	12.6%[46.1 µM]	?	-13.8%	-16.5%
CCC(=O)N(CCC(c1ccccc1)c1ccc2c(c1)OCO2)Cc1ccc(OC(C)C)cc1 (configuration not stated)	-9.8%	-8.1	?	-10.3%[46.1 µM]	-22.9%	-19.8%
Cc1cc(C)nc(Sc2ncnc3sc4c(c23)CCC4)n1	-18.8%	-70.8*	8.7%	3.4%	nt	nt
OCCNCCc1c[nH]c2ccc(OCc3ccccc3)cc12	0.3%	-60.3*	nt	0.2%	nt	nt
NNC(=O)C1CC1c1ccc(Cl)cc1 (configuration not stated)	-16.9%	-22.3	2.59µM*	-0.5%	-9.3%	-18.5%
CN1CC(O)C2=CC(=O)C(=O)C=C21 (configuration not stated)	-16.2%	nt	nt	nt	-10.3%	-2.4%
CCOC(=O)c1ccc(NC(=O)CC2C(=O)N(c3ccccc3)C(=O)N2C2CCCCC2)cc1 (configuration not stated)	0.0%	7.2	1.3%[46.1 µM]	14.4%[46.1 µM]	-1.2%	-6.5%
COc1cc(NC(=O)c2ccc(S(=O)(=O)N(C)c3ccccc3)cc2)cc(OC)c1	-10.8%	-78.9*	nt	nt	-16.9%	-3.7%
Cc1cc2oc(=O)c(CC(=O)NCCCN(C)C)c(C)c2c2occ(C(C)(C)C)c12	-9.6%	nt	?	?	?	12.6µM*
Cn1nccc1C(=O)NCc1ccc2c(c1)CCN2C(=O)c1ccc(F)cc1	-14.2%	-1.1	?	nt	-16.5%	i
COc1ccc(NC(=O)c2cc(S(=O)(=O)N3CCCCC3)ccc2OC)cc1	15.3%	-72.8*	nt	nt	nt	nt
CC/C(=N/N=C(/CC)c1ccc(O)cc1)c1ccc(O)cc1	19.6%	-99.3*	nt	nt	nt	nt
Brc1cccc(-c2nnc(SCc3nc4ccccc4[nH]3)o2)c1	?	2.3	-1.5%	-3.0%	?	10µM*
COCCn1c(N)c(C(=O)NCc2cccs2)c2nc3ccccc3nc21	4.0%	?	-0.5%	?	nt	nt
SMILES	FMDV inh	HCMV antiviral	Lassa entry inh	MARV entry inh	Vaccinia Venus	VACV mCherry inh
COc1ccc(NS(=O)(=O)c2cccc(NC(=O)c3ccc(S(=O)(=O)N4CCCCCC4)cc3)c2)cc1	0.0%	nt	8.2µM*	3.55µM*	?	?
O=C(O)c1cccc(NC(=O)c2cccc(NC(=O)C3CCCO3)c2)c1 (configuration not stated)	?	63.0	-25.9%	-20.8%	-5.2%	-11.9%
COc1ccc(Oc2nc(-c3ccccn3)nc3ccccc23)cc1	2.5%	-69.8*	?	?	?	4.47µM*
CCOc1ccc(NC(=O)CN(C)C(=O)CCc2ccccc2Cl)cc1OCC	?	-80.4*	12.9%	-1.5%	?	-17.5%
C=CC1=C(C)C2=NC1=CC1=NC(=CC3=NC(=CC4=NC(=C2)C(C)=C4CCC(=O)O)C(CCC(=O)O)=C3C)C(C=C)=C1C.[Zn]	-24.1%	nt	nt	nt	nt	nt
O=C(Nc1ccc(Oc2ccc(NC(=O)c3ccco3)c(NC(=O)c3ccco3)c2)cc1)c1ccco1	nt	?	9.1%	?	-10.1%	-8.8%
FC(F)(F)c1cc(CCN2CCNC[C@@H]2Cc2ccccc2)cc(C(F)(F)F)c1	-20.9%	-64.2*	nt	nt	11.2µM*	12.6µM*
COc1cccc(NC(=O)CSc2nnc3[nH]c(=O)cc(-c4ccccc4)n23)c1	26.8%	18.7	3.7%[46.1 µM]	nt	-15.3%	i
CC(=O)c1ccc(-c2ccc(C(=O)NCC(c3ccc(F)cc3)N3CCOCC3)o2)cc1 (configuration not stated)	-15.9%	5.3	-13.4%	?	-13.0%	-16.6%
Cc1ccc(-c2cc(C(=O)Nc3cc([N+](=O)[O-])ccc3C)no2)cc1F	-17.9%	-6.9	-7.4%[46.1 µM]	1.3%[46.1 µM]	-0.9%	0.7%
O=c1cnc2cncnc2n1Cc1ccccc1Cl	-29.8%	nt	nt	nt	nt	nt
C/C(Cl)=C\Cn1c(O)c(N=NC(N)=S)c2cc(Br)ccc21	?	-109.2*	nt	nt	nt	nt
CC(=O)N1CCN(C2=NC(=O)/C(=C/c3ccc(OS(=O)(=O)c4ccccc4)cc3)S2)CC1	-14.5%	-69.8*	nt	nt	nt	nt
Cc1c(C(=O)NC2CCCC2)sc2ncnc(NCCN(C)C)c12	-4.8%	nt	nt	nt	-4.1%	-6.6%
Cc1cccc(OCCCCCn2ccnc2)c1C	-15.9%	-80.8*	?	?	nt	nt
Oc1ccccc1-c1cc(-c2cccc(F)c2)n[nH]1	17.6%	211.6	?	0.4%	nt	nt
c1ccc2[nH]c(CSc3nnc(-c4ccncc4)o3)nc2c1	?	-21.8	3.9%	-1.2%	?	nt
O=c1c2ccccc2nc(/C=C/c2ccccc2O)n1-c1ccccc1O	nt	-98.3*	nt	nt	nt	nt
COc1ccc(-c2onc(C)c2C)cc1S(=O)(=O)N1CCN(c2cc(C)ccc2C)CC1	-23.1%	-25.7	-10.9%[46.1 µM]	nt	-18.5%	i
C[C@@H](Nc1nc(Cl)nc2nc[nH]c12)c1ccccc1	nt	nt	nt	nt	?	-16.9%
